Experimental data reported in PubChem BioAssay.
The source made the active and inactive calls.

How the values were obtained:
[1] = tested on: Plasmodium falciparum Sir2 (PF13_0152, Sir2A); assay: pfSir2 binders on small-molecule microarrays, primary screen, biochemical, small-molecule microarray, 635 nm fluorescence (AID 1098); details: small-molecule microarray binding, fluorescence 635 nm; higher = more signal;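 note: score merges spot fluorescence intensity with its signal-to-noise ratio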
[2] = small-molecule microarray binders of probe aDKK1, primary screen, biochemical, biotinylated probe, 635/667 nm fluorescence (AID 1099); details: higher = more signal;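 note: score merges 667nm spot fluorescence with signal to noise across triplicate slides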
[3] = small-molecule microarray binders of probe aCHRDL2, primary screen, biochemical, biotinylated probe, 635/667 nm fluorescence (AID 1100); details: higher = more signal
[4] = splicing luciferase reporter signal modulators, primary screen, spliceosome inhibition project, cell-based, HEK293, splice +/- reporter (AID 1101); details: luminescence, 24 h, higher = more signal, called active from +8 up or from −8 down;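 note: HEK293 cells carrying a splicing-competent luciferase reporter gene; test concentration not given here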
[5] = biological target: Fibroblast growth factor 10 (Homo sapiens) (UniProt O15520); assay: FGF10 binders on small-molecule microarrays, primary screen, biochemical, small-molecule microarray, 635 nm fluorescence (AID 1102); details: FGF10 binding, fluorescence 635 nm, higher = more signal
Sequence of Fibroblast growth factor 10 (Homo sapiens) (O15520 whole entry, looked up): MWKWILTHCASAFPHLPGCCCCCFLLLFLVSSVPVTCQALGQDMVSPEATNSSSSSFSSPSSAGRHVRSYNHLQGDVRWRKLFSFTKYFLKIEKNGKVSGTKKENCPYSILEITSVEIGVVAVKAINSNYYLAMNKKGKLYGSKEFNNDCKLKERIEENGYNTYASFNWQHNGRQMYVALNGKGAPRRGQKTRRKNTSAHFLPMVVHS

[6] = tested on: glycogen synthase kinase-3 (GSK3A per assay name; protocol says GSK3B); assay: GSK3 binders on small-molecule microarrays, primary screen, biochemical, small-molecule microarray, 635 nm fluorescence, GSK3A (AID 1103); details: small-molecule microarray binding, fluorescence 635 nm; higher = more signal; note: the record names both GSK3A and GSK3B
[7] = biological target: Epidermal growth factor receptor (Homo sapiens) (UniProt P00533); assay: EGFR binders on small-molecule microarrays, primary screen, biochemical, small-molecule microarray, 635 nm fluorescence (AID 1104); details: EGFR binding, higher = more signal;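 note: score merges 667 nm emission intensity with spot signal to noise over triplicate slides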
Sequence of Epidermal growth factor receptor (Homo sapiens) (P00533 whole entry, looked up): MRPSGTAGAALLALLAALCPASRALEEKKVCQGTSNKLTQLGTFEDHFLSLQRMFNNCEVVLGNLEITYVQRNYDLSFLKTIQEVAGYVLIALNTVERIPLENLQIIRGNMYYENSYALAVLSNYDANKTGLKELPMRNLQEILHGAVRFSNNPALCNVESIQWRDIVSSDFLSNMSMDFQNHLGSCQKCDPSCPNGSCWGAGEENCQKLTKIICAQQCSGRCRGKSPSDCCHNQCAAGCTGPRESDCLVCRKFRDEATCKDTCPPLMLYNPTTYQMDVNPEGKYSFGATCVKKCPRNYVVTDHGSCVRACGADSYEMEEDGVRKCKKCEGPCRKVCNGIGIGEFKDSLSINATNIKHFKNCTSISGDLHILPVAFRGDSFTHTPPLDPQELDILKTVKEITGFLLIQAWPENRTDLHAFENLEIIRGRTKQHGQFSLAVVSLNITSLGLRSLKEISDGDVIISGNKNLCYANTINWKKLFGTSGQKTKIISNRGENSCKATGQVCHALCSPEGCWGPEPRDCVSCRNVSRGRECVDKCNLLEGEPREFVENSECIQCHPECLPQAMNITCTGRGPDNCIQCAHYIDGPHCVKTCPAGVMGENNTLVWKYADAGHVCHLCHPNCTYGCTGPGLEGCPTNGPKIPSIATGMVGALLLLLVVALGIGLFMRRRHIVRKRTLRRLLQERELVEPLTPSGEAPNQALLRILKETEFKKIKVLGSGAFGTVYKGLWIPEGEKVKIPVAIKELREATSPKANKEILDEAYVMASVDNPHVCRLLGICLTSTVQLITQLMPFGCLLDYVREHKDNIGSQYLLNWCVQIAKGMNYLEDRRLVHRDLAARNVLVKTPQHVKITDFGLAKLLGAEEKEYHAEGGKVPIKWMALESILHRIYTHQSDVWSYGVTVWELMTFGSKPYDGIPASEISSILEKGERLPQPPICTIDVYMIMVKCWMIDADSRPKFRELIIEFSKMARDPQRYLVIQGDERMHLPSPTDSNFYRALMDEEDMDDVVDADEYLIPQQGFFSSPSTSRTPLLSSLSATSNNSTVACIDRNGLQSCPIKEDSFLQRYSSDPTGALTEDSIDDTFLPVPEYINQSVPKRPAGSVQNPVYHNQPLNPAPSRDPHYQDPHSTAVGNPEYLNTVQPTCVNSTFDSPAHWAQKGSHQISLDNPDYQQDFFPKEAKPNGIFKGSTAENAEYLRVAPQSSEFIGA

[8] = biological target: Follistatin-related protein 3 (Homo sapiens) (UniProt O95633); assay: FSTL3 binders on small-molecule microarrays, primary screen, biochemical, small-molecule microarray, 635 nm fluorescence (AID 1105); details: FSTL3 binding, higher = more signal;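 note: score merges emission near 667 nm and signal to noise per printed spot across three slides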
Sequence of Follistatin-related protein 3 (Homo sapiens) (O95633 whole entry, looked up): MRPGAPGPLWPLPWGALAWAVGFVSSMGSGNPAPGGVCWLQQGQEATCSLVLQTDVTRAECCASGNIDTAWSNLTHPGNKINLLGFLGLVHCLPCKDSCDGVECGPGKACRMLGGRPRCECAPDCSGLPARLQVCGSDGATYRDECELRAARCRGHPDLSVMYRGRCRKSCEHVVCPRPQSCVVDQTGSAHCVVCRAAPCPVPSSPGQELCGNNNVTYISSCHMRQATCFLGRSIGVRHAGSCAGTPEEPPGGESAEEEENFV

[9] = biological target: Dickkopf-related protein 1 (Homo sapiens) (UniProt O94907); assay: DKK1 binders on small-molecule microarrays, primary screen, biochemical, small-molecule microarray, 635 nm fluorescence scan (AID 1106); details: DKK1 binding, higher = more signal;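 note: score merges emission near 667 nm with signal to noise over three replicate slides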
Sequence of Dickkopf-related protein 1 (Homo sapiens) (O94907 whole entry, looked up): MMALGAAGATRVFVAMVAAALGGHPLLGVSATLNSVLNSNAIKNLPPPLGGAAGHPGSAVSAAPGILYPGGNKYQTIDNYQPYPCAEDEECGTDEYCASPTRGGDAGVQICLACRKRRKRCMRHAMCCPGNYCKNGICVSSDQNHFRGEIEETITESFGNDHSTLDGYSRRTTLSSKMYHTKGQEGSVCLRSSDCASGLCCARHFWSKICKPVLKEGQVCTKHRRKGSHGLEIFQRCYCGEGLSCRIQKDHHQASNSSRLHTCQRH

[10] = tested on: Inhibin beta A chain (activin A); assay: INHBA (activin A) binders on microarrays, primary screen, biochemical, small-molecule microarray, 635 nm fluorescence scan (AID 1107); details: small-molecule microarray binding, higher = more signal;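 note: mouse activin A protein probed at 4.33 µg/mL on printed slides; score merges bound-protein fluorescence near 667 nm with spot signal-to-noise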
[11] = tested on: Human papillomavirus type 1a protein E7 (residues 44-93); assay: HPV1a E7 fragment binders on microarrays, primary screen, biochemical, small-molecule microarray, residues 44-93, 635 nm fluorescence (AID 1108); details: small-molecule microarray binding, fluorescence 635 nm; higher = more signal;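 note: E7 fragment applied at 1 µg/mL in TBST for 1 h at 4 C; score combines spot fluorescence with its signal to noise ratio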
[12] = modulators of HCV replicon luciferase signal, primary screen, HCV replication inhibitor project, Huh7 cells, luciferase reporter (AID 1109); details: 48 h, higher = more signal;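 note: huh7 hepatoma cells harbouring a luciferase neomycin HCV replicon reporter; luciferase luminescence as measure of HCV replicon replication; test concentration not given here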
[13] = biological target: Left-right determination factor 2 (Homo sapiens) (UniProt O00292); assay: LEFTY2 binders on small-molecule microarrays, primary screen, biochemical, small-molecule microarray, 635 nm fluorescence scan (AID 1110); details: LEFTY2 binding, higher = more signal
Sequence of Left-right determination factor 2 (Homo sapiens) (O00292 whole entry, looked up): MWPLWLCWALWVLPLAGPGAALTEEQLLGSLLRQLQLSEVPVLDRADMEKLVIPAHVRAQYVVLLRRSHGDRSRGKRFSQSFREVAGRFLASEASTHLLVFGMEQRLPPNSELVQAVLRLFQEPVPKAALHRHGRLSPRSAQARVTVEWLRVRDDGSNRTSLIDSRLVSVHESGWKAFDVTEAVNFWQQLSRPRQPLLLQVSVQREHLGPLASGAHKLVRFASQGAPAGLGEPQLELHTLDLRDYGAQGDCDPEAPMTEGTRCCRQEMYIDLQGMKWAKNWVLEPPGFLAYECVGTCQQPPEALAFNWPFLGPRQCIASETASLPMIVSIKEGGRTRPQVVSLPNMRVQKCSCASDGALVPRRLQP

[14] = biological target: Calmodulin-1 (Homo sapiens) (UniProt P0DP23); assay: CALM1 binders on microarrays, EGTA buffer, profiling panel, biochemical, small-molecule microarray, Cy5-labelled CALM1 (AID 1111); details: Cy5-CALM1 binding fluorescence, higher = more signal;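 note: labelled calmodulin applied in Tris saline Tween buffer holding calcium plus EGTA and DTT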
[15] = biological target: Calmodulin-1 (Homo sapiens) (UniProt P0DP23); assay: calcium-bound CALM1 binders on microarrays, profiling panel, artefact control for SMM control-protein annotation, biochemical, small-molecule microarray, Cy5-labelled CALM1, plus calcium (AID 1112); details: Cy5-CALM1 binding fluorescence, higher = more signal;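 note: score merges spot fluorescence with signal to noise from triplicate slides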
[16] = small-molecule microarray binders of probe aWnt5a, primary screen, biochemical, biotinylated probe, 635/667 nm fluorescence (AID 1113); details: higher = more signal;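 note: score merges 667 nm fluorescence intensity with signal-to-noise per printed feature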
[17] = small-molecule microarray binders of probe aShh, primary screen, biochemical, biotinylated probe, 635/667 nm fluorescence (AID 1114); details: higher = more signal;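 note: probe is biotin-labelled aShh protein from a stem cell growth factor screen; measures binding of labelled protein to compounds printed on the slide; score merges feature fluorescence at 667 nm with signal-to-noise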
[18] = small-molecule microarray binders of probe aNog, primary screen, biochemical, biotinylated probe, 635/667 nm fluorescence (AID 1115); details: higher = more signal;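 note: probe is biotinylated aNog protein used at 0.15 µg/mL for 1 h at 4 C; z-score combines 667 nm fluorescence of each spot with its signal to noise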
[19] = biological target: Torsin-1A-interacting protein 1 (Homo sapiens) (UniProt Q5JTV8); assay: LAP1 binders from COS7 cell lysate, primary screen, small-molecule microarray, 635/667 nm fluorescence (AID 1116); details: COS7-hLAP1 lysate binding, 635 nm fluorescence, higher = more signal
Sequence of Torsin-1A-interacting protein 1 (Homo sapiens) (Q5JTV8 whole entry, looked up): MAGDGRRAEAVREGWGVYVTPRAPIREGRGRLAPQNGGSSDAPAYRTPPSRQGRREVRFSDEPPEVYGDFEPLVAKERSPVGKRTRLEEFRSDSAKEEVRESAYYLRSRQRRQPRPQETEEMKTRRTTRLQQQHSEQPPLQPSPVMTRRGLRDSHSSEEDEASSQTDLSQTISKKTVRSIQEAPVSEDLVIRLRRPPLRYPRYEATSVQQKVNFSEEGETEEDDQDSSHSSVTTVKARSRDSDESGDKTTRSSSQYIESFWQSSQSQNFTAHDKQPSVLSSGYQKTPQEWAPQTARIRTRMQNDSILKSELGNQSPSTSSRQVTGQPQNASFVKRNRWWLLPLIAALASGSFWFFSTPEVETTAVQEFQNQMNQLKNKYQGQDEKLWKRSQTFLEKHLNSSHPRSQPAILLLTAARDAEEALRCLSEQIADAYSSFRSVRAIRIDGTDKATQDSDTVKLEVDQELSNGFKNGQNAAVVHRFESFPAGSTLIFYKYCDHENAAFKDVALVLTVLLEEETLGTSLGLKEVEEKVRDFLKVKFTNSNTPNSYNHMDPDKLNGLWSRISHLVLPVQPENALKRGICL

[20] = biological target: Alpha-bungarotoxin (Bungarus multicinctus) (UniProt P60615); assay: alpha-bungarotoxin binders on microarray, profiling panel, artefact control for SMM control protein annotation, biochemical, small-molecule microarray, Alexa647 label, 635/667 nm fluorescence (AID 1117); details: alpha-BTX-A647 binding fluorescence, higher = more signal
Sequence of Alpha-bungarotoxin (Bungarus multicinctus) (P60615 whole entry, looked up): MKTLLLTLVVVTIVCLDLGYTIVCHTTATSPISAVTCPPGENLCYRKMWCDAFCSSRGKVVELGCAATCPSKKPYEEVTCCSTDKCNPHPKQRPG

| SMILES | composite z-score [1] | composite z-score [2] | composite z-score [3] | z-score [4] | composite z-score [5] | composite z-score [6] | composite z-score [7] | composite z-score [8] | composite z-score [9] | composite z-score [10] | composite z-score [11] | z-score [12] | composite z-score [13] | composite z-score [14] | composite z-score [15] | composite z-score [16] | composite z-score [17] | composite z-score [18] | composite z-score [19] | composite z-score [20] |
| --- | --- | --- | --- | --- | --- | --- | --- | --- | --- | --- | --- | --- | --- | --- | --- | --- | --- | --- | --- | --- |
| COC(=O)C(CC#Cc1ccc2c(c1)[C@]1(C(=O)N2)[C@H](c2ccc(OCCO)cc2)N2[C@H](c3ccccc3)[C@H](c3ccccc3)OC(=O)[C@H]2[C@@H]1C(=O)O)C(=O)OC | 1.78 | 1.18 | 0.931 | -0.609 (inactive) | 0.809 | 1.03 | 0.194 | 0.808 | 0.119 | 0.765 | 0.324 | -0.442 | 0.431 | 1.23 | 0.707 | 0.0438 | 0.446 | 0.812 | 2.1 | 1.83 |
| CC(C)N1CC=CC23O[C@@H]4C=CCOC(=O)[C@@H]4[C@H]2C(=O)N(CCCCCCO)[C@@H]3C1=O (stereo not given in full) | 1.99 | -0.284 | 0.143 | -0.594 (inactive) | 0.636 | -0.826 | -0.997 | -0.483 | -0.959 | 0.741 | -0.433 | -0.761 | -0.651 | -0.815 | -0.289 | -0.18 | -0.116 | -0.223 | 2.03 | -0.92 |
| CC(=O)NCCCC[C@@H]1NC(=O)[C@@H]2C[C@H](C(=O)NCCCC[N+](C)(C)C)[C@H](c3cccc(OCCO)c3)N2C1=O | 1.08 | -0.11 | 0.275 | 0.677 (inactive) | 0.766 | -0.57 | -0.734 | 1.02 | 0.232 | -0.146 | 0.193 | -0.703 | 0.0711 | 0.601 | 0.0189 | -0.122 | -0.0643 | -0.314 | 0.714 | -0.08 |
| COC(=O)C(CC#Cc1ccc2c(c1)[C@]1(C(=O)N2)[C@H](c2ccccc2OCCO)N2[C@H](c3ccccc3)[C@H](c3ccccc3)OC(=O)[C@H]2[C@@H]1C(=O)Nc1nc2ccccc2s1)C(=O)OC | 1.21 | -0.0226 | -0.0159 | -0.333 (inactive) | 1.3 | 1.21 | 0.312 | 0.806 | 0.171 | 0.245 | 1.41 | -2.02 | 0.397 | 0.973 | -0.196 | -0.0239 | 0.233 | -0.466 | 0.874 | 1.5 |
| C=CCC(OC(C)=O)[C@@H]1[C@@H](N(Cc2ccc(-c3ccccc3)cc2)C(=O)c2cccc3ccccc23)c2cc(OCCCO)ccc2N1C(=O)c1ccc2ccccc2n1 (stereo not given in full) | -0.0429 | 0.0158 | 0.308 | -0.379 (inactive) | -0.142 | 0.124 | 0.0271 | -0.0464 | -0.196 | 1.24 | 0.0254 | -0.281 | -0.319 | 0.367 | 1.01 | -0.224 | -0.2 | -0.158 | 0.0708 | 0.382 |
| O=C(O)[C@]1(CCS(=O)(=O)c2ccccc2)N=C(c2ccc(OCCCO)cc2)O[C@@H]1c1ccccc1 | 0.74 | 1.21 | 1.04 | 0.149 (inactive) | 0.216 | 0.439 | -0.422 | -0.564 | -0.402 | 0.849 | 0.0626 | -0.0254 | -0.004 | 0.737 | 0.4 | 0.0216 | -0.0322 | 1.82 | -0.357 | -0.0315 |
| CC(C)CCC[C@@H](C)[C@H]1CC[C@@]2(C)C3=C(CC[C@]12C)[C@@]1(C)CC[C@H](OC(=O)c2ccc(N)cc2)C(C)(C)C1CC3 (stereo not given in full) | 0.347 | -0.285 | -0.761 | -0.925 (inactive) | 0.331 | 0.833 | 0.614 | 0.587 | 1.4 | -0.023 | 0.609 | 0.0533 | 1.2 | -0.137 | -0.674 | -0.0545 | 0.768 | -0.427 | 0.282 | 0.0506 |
| COC(=O)[C@H]1N=C(c2ccc(OCCCO)cc2)O[C@H]1c1ccccc1CN=[N+]=[N-] | 0.555 | 0.613 | 1.22 | -0.0171 (inactive) | -0.418 | -1.04 | -0.771 | -0.605 | -1.56 | 0.635 | 1.05 | -2.03 | -1.16 | 0.452 | 0.516 | 0.0495 | 0.105 | 1.64 | 0.431 | 0.534 |
| COCCOC(=O)N1C(=O)[C@@]2(c3ccccc31)[C@H](c1ccccc1OCCO)N1[C@H](c3ccccc3)[C@H](c3ccccc3)OC(=O)[C@H]1[C@@H]2C(=O)N1CCc2cc(OC)c(OC)cc2C1 | 1.1 | 0.153 | 0.49 | -1.42 (inactive) | 0.658 | 1.28 | 0.261 | 0.788 | 0.424 | 0.41 | 0.825 | -2.37 | 0.415 | 1.29 | 0.0498 | -0.0161 | 0.399 | 0.194 | 0.561 | 0.91 |
| COc1ccccc1CN1C(=O)c2ccccc2[C@](Cc2ccccc2I)(C(=O)NCCN2CCOCC2)[C@@H]1c1ccc(CO)cc1 | 1.62 | -0.0631 | 0.227 | 0.233 (inactive) | 1.02 | 1.31 | 1.05 | 1.46 | 0.635 | 0.437 | 1.36 | -2.96 | 1.01 | 0.688 | -0.768 | -0.0118 | -0.144 | -0.0746 | 0.488 | 1.19 |
